Bioassay records deposited in PubChem by National Center for Advancing Translational Sciences (NCATS).
D3 ag = qHTS of D3 Dopamine Receptor Agonist: qHTS. D(3) dopamine receptor (Homo sapiens), P35462. D3R DiscoveRx beta-arrestin cells, luminescence, 90 min. max activation, %. hit rate 0.58% among 410,000. AID 652048, 2013; in the data active = max activation above about 30%; also: 0% is about no effect
Target sequence (P35462 whole entry, looked up): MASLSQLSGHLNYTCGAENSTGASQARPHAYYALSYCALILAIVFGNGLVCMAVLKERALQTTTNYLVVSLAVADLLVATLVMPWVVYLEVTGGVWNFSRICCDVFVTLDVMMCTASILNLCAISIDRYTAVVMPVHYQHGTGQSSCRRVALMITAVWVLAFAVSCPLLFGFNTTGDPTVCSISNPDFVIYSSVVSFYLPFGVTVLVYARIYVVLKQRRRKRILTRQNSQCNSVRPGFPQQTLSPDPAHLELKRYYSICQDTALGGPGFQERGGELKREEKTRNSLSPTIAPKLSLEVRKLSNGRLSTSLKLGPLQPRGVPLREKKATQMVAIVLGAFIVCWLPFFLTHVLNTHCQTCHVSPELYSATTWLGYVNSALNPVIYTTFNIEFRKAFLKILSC
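Cells at 1500/well, incubated overnight, then treated with pinned compounds (dopamine as control) for 90 min at 37 degrees C. DiscoveRx reagent added for 30 - 60 minutes at room temperature; luminescence read.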
SW480 rereplic = A quantitative high throughput screen for small molecules that induce DNA re-replication in SW480 colon adenocarcinoma cells; SW480 DNA re-replication, Hoechst DNA content imaging, 48 h; Potency, µM (doses to about 46.1 µM), inactives show top-dose re-replication activation, hits mostly activators; hit rate 1.8% among 340,000; also: potency is read from the fitted curve at half-maximal effect; % of control where 0% means no effect; nearly all actives have a fitted effect of over 55% in size
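Per well, 250 cells were exposed to pinned compound for 48 hr. Nuclear DNA was visualised with Hoechst (40 min, 37 C) and total object intensity recorded by fluorescence scanning.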
MCF10A rereplic = A quantitative high throughput screen for small molecules that induce DNA re-replication in MCF 10a normal breast cells; AID 624296, 2012; hit rate 2.9% among 350,000; Potency, µM (top dose mostly 46.1 µM), for the others: top-dose activity, positive = re-replication, usual class: activators; MCF 10A DNA re-replication, Hoechst nuclear intensity, 48 h; also: potency is read from the fitted curve at half-maximal effect; % of control where 0% means no effect; nearly all actives have a fitted effect of over 50% in size
KB-V1 cytotox = qHTS assay for MDR1-selective chemotherapeutics: Primary screen using the drug-selected MDR subline cells KB-V1; KB-V1 MDR cells viability, CellTiter-Glo, 72 h; Potency, µM (highest dose often 46.1 µM), hits mostly cytotoxic; hit rate 3.4% among 400,000; also: potency is read from the fitted curve at half-maximal effect; % is scaled to controls: 0 for no effect and ±100 for the full control effect; nearly all actives have a fitted effect of over 60% in size
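KB-V1 cells (P-gp-expressing MDR subline of KB-3-1) in phenol-red-free DMEM with 10% FBS were exposed to library compounds over a concentration series for 72 h at 37 degrees C. Viability read by CellTiter-Glo luminescence; concentration-effect curves fitted after normalization.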
DRD3 antagonist = qHTS of D3 Dopamine Receptor Antagonist: qHTS | AID 652054, 2013 | hit rate 2.5% among 360,000 | D3R cells, DiscoveRx beta-arrestin luminescence, antagonist mode; hits give low values | max response, negative = inhibition, %; in the data active = max response below about -50%; inconclusive = no clear call, values can overlap the other calls; also: % is scaled to controls: 0 for no effect and ±100 for the full control effect
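Cells expressing the human receptor were seeded at 1500 cells/well, incubated overnight at 37 degrees C in 5% CO2, then exposed to library compounds with dopamine controls for 90 minutes at 37 degrees C before luminescent detection.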
KB-3-1 tox = qHTS assay for MDR1-selective chemotherapeutics: Primary screen using the parental adenocarcinoma cell KB-3-1 | KB-3-1 viability, CellTiter-Glo ATP luminescence, 72 h | Potency, µM (titrated, usually from 46.1 µM), actives largely listed as cytotoxic | hit rate 1.4% among 400,000 | AID 1347075, 2019; also: potency is read from the fitted curve at half-maximal effect; % is scaled to controls: 0 for no effect and ±100 for the full control effect; nearly all actives have a fitted effect of over 60% in size
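Here the drug-naive KB-3-1 line serves as comparator for MDR sub-line selectivity; cells received compound titrations, 72 h at 37 °C, then CellTiter-Glo readout.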
Starred values were filed as active, the others as inactive; [ ] = another dose, or the depositor's remark. Only some compounds are listed: those with a hit (about 8.9% of all), similar ones and a draw of the others. Unless noted, calls follow the shape of the dose curve; as a rule, active = well fitted curve in the direction sought with a large enough effect; inconclusive = small, poorly fitted or top-dose-only effect, or another doubt; inactive = no such curve, though single readings can be large; an effect the other way counts as inactive or inconclusive.

Results for CCOC(=O)c1c(/N=C/c2cccc([N+](=O)[O-])c2O)sc(C)c1C ?
D3 ag: -12; SW480 rereplic: inconclusive; MCF10A rereplic: inconclusive; KB-V1 cytotox: inactive; DRD3 antagonist: -102*; KB-3-1 tox: inactive

Results for COc1ccccc1[C@H]1C(c2ccc(F)cc2)=NN(c2ccccc2)[C@@H]1CO ?
D3 ag: 11; SW480 rereplic: 3.7µM*; MCF10A rereplic: inconclusive; KB-V1 cytotox: inactive; DRD3 antagonist: 28; KB-3-1 tox: inactive

Results for C=CCN1C(=O)N/C(=C/c2ccc(N3CCOCC3)o2)C1=O ?
SW480 rereplic: 5.8µM*; MCF10A rereplic: 5.8µM*

How did CCOc1ccc2c(c1)nc(SCC(=O)c1ccc(Br)s1)n2C do in these assays?
D3 ag: -2; SW480 rereplic: inconclusive; MCF10A rereplic: 76%; KB-V1 cytotox: 18µM*; DRD3 antagonist: 12; KB-3-1 tox: inconclusive

What do the screens show for `CCOc1ccc(NC(=O)C(C)Sc2nnc3cc(C)c4ccccc4n23)cc1` (stereo unspecified)?
D3 ag: 11

How did COc1cccc(N/C=C/C(=O)c2ccc(C)cc2)c1 do in these assays?
D3 ag: -1; SW480 rereplic: 2%; MCF10A rereplic: -2%; KB-V1 cytotox: inactive; DRD3 antagonist: 21; KB-3-1 tox: inactive

What do the screens show for `COCCn1c(C)cc(O)c(C(c2ccccc2F)N2CCN(c3ccccc3)CC2)c1=O` (stereo unspecified)?
D3 ag: -13; KB-V1 cytotox: inconclusive; KB-3-1 tox: inactive

What do the screens show for `CCN(CC)S(=O)(=O)c1cccc(C(=O)Oc2cccc(NC(=O)c3cccs3)c2)c1`?
D3 ag: -27; SW480 rereplic: -6%; MCF10A rereplic: -1%; KB-V1 cytotox: inactive; DRD3 antagonist: 12; KB-3-1 tox: inactive

Results for CCOC(=O)N1CCN(C(=O)c2ccc(Cn3c(=S)[nH]c4cc5c(cc4c3=O)OCO5)cc2)CC1 ?
D3 ag: 85*; SW480 rereplic: 10%; MCF10A rereplic: 13%; KB-V1 cytotox: inconclusive; DRD3 antagonist: 15; KB-3-1 tox: inactive

What do the screens show for `NCCNc1ccc(C(=O)N2c3ccccc3Sc3ccccc32)cc1[N+](=O)[O-]`?
D3 ag: -8; SW480 rereplic: inconclusive; MCF10A rereplic: inconclusive; KB-V1 cytotox: 21µM*; DRD3 antagonist: inconclusive; KB-3-1 tox: inconclusive

How did O=C(Nc1cccc2ccccc12)c1ccc([N+](=O)[O-])s1 do in these assays?
D3 ag: -1; SW480 rereplic: inconclusive; MCF10A rereplic: inconclusive; KB-V1 cytotox: inactive; DRD3 antagonist: -26; KB-3-1 tox: inactive

How did Cc1cc(=O)n(Cc2ccc(Cl)cc2)c2c1c(C)nn2-c1ccccc1 do in these assays?
D3 ag: -2; KB-V1 cytotox: inactive; KB-3-1 tox: inactive

What do the screens show for `Cc1cccc(C)c1NC(=O)c1c(C)nn(-c2ccccc2)c1Cl`?
D3 ag: -4; SW480 rereplic: -2%; MCF10A rereplic: 5%; KB-V1 cytotox: 15µM*; DRD3 antagonist: 1; KB-3-1 tox: inactive

How did O=C1N/C(=N\N=C\c2cccs2)SC1Cc1ccc(Cl)cc1 (stereo unspecified) do in these assays?
D3 ag: 12; SW480 rereplic: -1%; MCF10A rereplic: inconclusive; KB-V1 cytotox: inactive; DRD3 antagonist: 3; KB-3-1 tox: inactive

How did CCOC(=O)c1cccc(NC(=O)CCc2c(C)nn(-c3ccc(N4CCOCC4)nn3)c2C)c1 do in these assays?
D3 ag: -9; KB-V1 cytotox: inactive; KB-3-1 tox: inactive

Results for COc1ccc(NC(=S)N(CCCN2CCCC2)Cc2cccs2)cc1 ?
D3 ag: -27; SW480 rereplic: 24%; MCF10A rereplic: 16%; KB-V1 cytotox: inactive; DRD3 antagonist: -64*; KB-3-1 tox: inactive

Results for COCC1CCN(Cc2cn(-c3ccccc3F)nc2-c2cc(C)sc2C)CC1 ?
D3 ag: -30; SW480 rereplic: -4%; MCF10A rereplic: 1%; KB-V1 cytotox: inactive; DRD3 antagonist: -84*; KB-3-1 tox: inactive

How did CC(=O)NC(c1ccc(F)c(F)c1)c1nc(-c2ccccc2)cs1 (stereo unspecified) do in these assays?
D3 ag: -4; KB-V1 cytotox: inactive; DRD3 antagonist: 8; KB-3-1 tox: inactive

What do the screens show for `Cc1csc(SC(C)c2nc3scc(-c4ccccc4)c3c(=O)[nH]2)n1` (stereo unspecified)?
D3 ag: -1; SW480 rereplic: -29%; MCF10A rereplic: inconclusive; KB-V1 cytotox: 9.2µM*; DRD3 antagonist: -10; KB-3-1 tox: inconclusive

Results for O=C(Nc1ccc(Nc2ccccc2)cc1)c1ccc(Cl)cc1[N+](=O)[O-] ?
D3 ag: -15; SW480 rereplic: -9%; MCF10A rereplic: -1%; KB-V1 cytotox: inconclusive; DRD3 antagonist: -66*; KB-3-1 tox: inactive

Results for Cc1cc(Nc2ccccc2C(=O)O)n(-c2cccc(Cl)c2)n1 ?
D3 ag: 1; SW480 rereplic: 5.2µM*; MCF10A rereplic: -1%; KB-V1 cytotox: inactive; DRD3 antagonist: 53; KB-3-1 tox: inactive

Results for COc1nc(-c2ccccc2)ccc1-c1noc(C)n1 ?
D3 ag: 3; SW480 rereplic: -1%; MCF10A rereplic: 13µM*; KB-V1 cytotox: inconclusive; DRD3 antagonist: 4; KB-3-1 tox: inactive

How did Cc1cc(Cl)cc(C)c1OCCNCc1ccccc1 do in these assays?
D3 ag: -17; SW480 rereplic: 0%; MCF10A rereplic: inconclusive; KB-V1 cytotox: inactive; DRD3 antagonist: inconclusive; KB-3-1 tox: inactive

How did O=C(CC(NS(=O)(=O)c1ccc(Cl)cc1)c1ccco1)N1CCc2ccccc21 (stereo unspecified) do in these assays?
D3 ag: -3; SW480 rereplic: 2%; MCF10A rereplic: 10%; KB-V1 cytotox: inactive; DRD3 antagonist: -69*; KB-3-1 tox: inactive

How did Cc1nc(NCCc2ccc(O)cc2)c2nnn(Cc3ccccc3)c2n1 do in these assays?
D3 ag: -14; SW480 rereplic: 10%[1.84 µM]; MCF10A rereplic: inconclusive; KB-V1 cytotox: inactive; DRD3 antagonist: -82*; KB-3-1 tox: inconclusive

How did O=C(NCCc1nc2ccccc2n1CCO)C1CCCCC1 do in these assays?
KB-V1 cytotox: inactive; KB-3-1 tox: inconclusive
